Experimental data published in PubChem BioAssay.
“And” between values parts separate entries of the source, which are not always exact repeats. Equal values may be shown once. The source made the active and inactive calls.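 Rule for the calls, unless noted: active = inhibition at or above 50% relative to wild type and mutant plate controls; inactive = inhibition below 50%.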

Key:
[1] = inhibitors of TNFa-induced NFkB p65 translocation, primary screen, imaging, HUVEC, MLSMR starter and 10KST1 sets (AID 438;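 active = inhibition above 20% together with a positive visual image hit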;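 note: compound added about 3h40 before a 20 min TNFalpha stimulation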;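 for inhibition: signal is the nuclear over cytoplasmic p65 intensity ratio per well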); conditions: HUVEC TNFa-induced p65 nuclear translocation; cell count: measured here: nuclei count (cytotoxicity indicator), at 2.08 µM; inhibition: at 2 µM, stronger effect = higher value, 0% TNFa-plus-vehicle, 100% no-TNFa wells
[2] = reduction of polyQ htt aggregates in cells – imaging, exon1htt(103Q)mCFP cells, high-content imaging, primary screen (AID 483;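 active = visual image review flags a hit and inhibition of aggregation exceeds 20%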;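 note: compound exposure lasted 3 days before fixation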;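 for nuclei count: percent of the per-plate median nuclei count of sample wells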); conditions: exon1htt(103Q)mCFP cell line, aggregate imaging, at 2 µM; inhibition of aggregation: stronger effect = higher value; nuclei count: measured here: cell count, toxicity
[3] = endothelial E-selectin expression blockers – imaging, HUVEC, immunofluorescence, MLSMR starter and 10KST1 sets, primary screen (AID 487;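 active = visually confirmed hit in the image check and inhibition above 20%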;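 for inhibition: signal is fraction of cell area covered by stained E-selectin grains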;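 for nuclei count: 100% = median nuclei count of all wells on the same plate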); conditions: HUVEC TNFalpha-induced E-selectin immunofluorescence imaging, at 2 µM; inhibition: stronger effect = higher value; nuclei count: measured here: cell number, toxicity
[4] = Primary imaging screen for DUSP6 inhibitors that restore phospho-Erk in transfected HeLa cells, chemical complementation (AID 609;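 active = compounds giving at least 50% inhibition in the cell-based MKP-3 phosphatase rescue imaging test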;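 for inhibition: phospho-Erk level distribution per well compared with pooled transfected vehicle control wells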); conditions: HeLa MKP-3 transfected, phospho-Erk imaging KS statistic, at 10 µM, cells stimulated with TPA for 15 min
[5] = target: Dual specificity protein phosphatase 6 (Homo sapiens) (UniProt Q16828); assay: as above; conditions: HeLa MKP-3 transfected, phospho-Erk imaging KS statistic; at 10 µM; stronger effect = higher value; cells stimulated with TPA for 15 min
[6] = target: Voltage-gated potassium channel subunit beta-2 (Rattus norvegicus) (UniProt P62483); assay: inhibitors of rat Kvbeta2 reductase activity – biochemical, NADPH fluorescence, primary screen (AID 622;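 active = fluorescence slope higher than the sample average by over 3 SD, cut at about -0.22 in these data, passing the limit was not always enough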;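 note: slope of raw intensity against log time taken from 70 to 1610 s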); conditions: recombinant KvBeta, 4-cyanobenzaldehyde reduction, at 10 µM, stronger effect = higher value
[7] = target: Voltage-gated potassium channel subunit beta-2 (Rattus norvegicus) (UniProt P62483); assay: enhancers of rat Kvbeta2 NADPH turnover – biochemical, NADPH fluorescence, primary screen (AID 623;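 active = NADPH fluorescence slope more negative than the mean of all samples by about 3 SD, 99.7% confidence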;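 note: fluorescence intensity change per second fitted from 20 to 320 s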); conditions: Recombinant KvBeta, NADPH fluorescence decrease slope, 10 min; at 10 µM; stronger effect = lower value
[8] = target: Alpha-2C adrenergic receptor (Homo sapiens) (UniProt P18825); assay: compounds altering alpha2C-coupled GIRK flux – cell-based, HEK293 alpha2C/GIRK1/2, thallium flux, primary screen (AID 624;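 active = fluorescence slope after compound addition differing from the mean of all screened samples at 99.7% confidence, in either direction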;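 note: slope of fluorescence ratio to pre-addition baseline per second over 15 to 24 s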); conditions: thallium flux BTC fluorescence, at 10 µM, actives lie on both sides
[9] = inhibitors of larval lipid processing in zebrafish, primary screen, whole organism, PED6 fluorescence, gall bladder and intestine (AID 686;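 active = a full or partial loss of lipid-probe fluorescence in the fish gall bladder, intestine or both, judged by eye; inactive = no fluorescence loss, or compound toxic to the fish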;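 note: larvae 5 to 7 days old with five fish per well; signal comes from phospholipase A2 cleavage of quenched PED6 carried via bile; overnight exposure to compound and PED6 before scoring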); conditions: Zebrafish larvae PED6 lipid processing, fluorescence scoring; screened at 20 µM (by protocol)
[10] = loss of swimming-algae plug formation – whole organism, Chlamydomonas reinhardtii, WT vs cilia-less mutant, absorbance, 96-well, primary screen (AID 463189); conditions: Chlamydomonas reinhardtii gravitaxis, OD600 absorbance, 2 days; at 10 µM; stronger effect = higher value;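 note: 0% = wild type cc124 cells in DMSO and 100% = ciliumless bld1 mutant cells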
[11] = blockers of RIG-like receptor reporter activation – cell-based, Sendai virus stimulus, luciferase, 10K MLSCN set, TLR/RLR signaling modifier project, primary screen (AID 602276;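 active = inhibition at or above 50% at 10 µM; inactive = inhibition below 50%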;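 note: firefly luciferase from ISG56 promoter only with Renilla not read in this screen; 0% = Sendai virus plus DMSO and 100% = medium plus DMSO without virus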); conditions: HEK293 RL24 IRF3 luciferase reporter, at 10 µM, stronger effect = higher value
[12] = TLR3 IRF3 reporter activation blockers – cell-based, poly I:C stimulus, luciferase, 10K MLSCN set, primary screen (AID 602277;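 active = inhibition of the reporter signal at or above 50%; inactive = inhibition below 50%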); conditions: HEK293-TLR3 RL24 IRF3 luciferase reporter, at 10 µM, stronger effect = higher value
[13] = measured here: cell density z-score
[14] = measured here: nuclear c-Myc green intensity z-score
[15] = measured here: nuclear pErk red intensity z-score, stronger effect = higher value

Dual specificity protein phosphatase 6 (Homo sapiens), sequence (Q16828 whole entry, looked up): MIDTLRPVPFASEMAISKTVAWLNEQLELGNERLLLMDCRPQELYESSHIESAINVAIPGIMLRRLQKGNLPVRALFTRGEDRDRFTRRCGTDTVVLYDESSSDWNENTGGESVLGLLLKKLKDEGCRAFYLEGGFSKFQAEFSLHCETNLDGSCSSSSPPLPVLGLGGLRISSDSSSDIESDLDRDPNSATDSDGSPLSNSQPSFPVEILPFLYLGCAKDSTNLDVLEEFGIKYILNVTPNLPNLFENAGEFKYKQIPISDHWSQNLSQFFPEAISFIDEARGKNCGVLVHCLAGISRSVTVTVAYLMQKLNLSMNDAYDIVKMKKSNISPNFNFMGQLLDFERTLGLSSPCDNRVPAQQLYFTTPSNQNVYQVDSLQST
Voltage-gated potassium channel subunit beta-2 (Rattus norvegicus), sequence (P62483 whole entry, looked up): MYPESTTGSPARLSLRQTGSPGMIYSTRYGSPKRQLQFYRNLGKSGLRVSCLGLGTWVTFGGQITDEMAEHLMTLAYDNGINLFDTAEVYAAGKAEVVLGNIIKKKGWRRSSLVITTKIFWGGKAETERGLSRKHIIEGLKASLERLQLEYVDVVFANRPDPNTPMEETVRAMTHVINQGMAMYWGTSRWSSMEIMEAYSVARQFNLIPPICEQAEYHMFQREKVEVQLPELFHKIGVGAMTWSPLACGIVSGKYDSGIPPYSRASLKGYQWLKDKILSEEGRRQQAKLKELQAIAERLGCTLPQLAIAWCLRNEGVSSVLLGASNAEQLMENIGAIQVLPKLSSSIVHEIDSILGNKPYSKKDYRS
Alpha-2C adrenergic receptor (Homo sapiens), sequence (P18825 whole entry, looked up): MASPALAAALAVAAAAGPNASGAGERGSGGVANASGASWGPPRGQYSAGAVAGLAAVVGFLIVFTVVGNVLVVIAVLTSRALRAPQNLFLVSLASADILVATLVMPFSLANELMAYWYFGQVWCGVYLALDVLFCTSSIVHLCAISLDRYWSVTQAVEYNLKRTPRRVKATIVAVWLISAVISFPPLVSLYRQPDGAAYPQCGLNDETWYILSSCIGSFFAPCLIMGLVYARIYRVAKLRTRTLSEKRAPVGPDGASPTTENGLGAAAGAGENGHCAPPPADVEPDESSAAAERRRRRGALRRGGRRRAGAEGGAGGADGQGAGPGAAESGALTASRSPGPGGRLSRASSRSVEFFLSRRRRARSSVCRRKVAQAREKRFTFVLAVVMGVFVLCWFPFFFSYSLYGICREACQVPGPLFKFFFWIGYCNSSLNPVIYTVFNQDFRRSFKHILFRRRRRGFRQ

SMILES | cell count [1] | inhibition [1] | inhibition of aggregation [2] | nuclei count [2] | inhibition [3] | nuclei count [3] | z-score [4, 13] | z-score [4, 14] | z-score [4, 15] | inhibition [5] | fluorescence slope [6] | NADPH fluorescence slope [7] | slope [8] | outcome [9] | inhibition [10] | inhibition [11] | inhibition [12]
CN(C)CCOC(=O)C(c1ccccc1)C1(O)CCCC1 (configuration not stated) | 635 | -7.2% (inactive) | -8.5% (inactive) | 102% | -51% (inactive) | 110% | 0.315 | 0.351 | 1.54 | -6.41% (inactive) | -0.432 (inactive) | -7.3e-05 (inactive) | 0.00471 (inactive) | inactive | 13.5% (inactive) | 15.3% (inactive) | 45.7% (inactive)
COCCOC(=O)c1c(C)nc(SCC(=O)Nc2ccc(OC)cc2)c(C#N)c1-c1ccco1 | 386 | -17.9% (inactive) | -11.5% (inactive) | 76% | -23.1% (inactive) | 90% | -0.584 | -0.072 | -0.599 | -6.59% (inactive) | -0.422 (inactive) | -2.9e-05 (inactive) | 0.00733 (inactive) | inactive | -0.332% (inactive) | 16.9% (inactive) | 12.1% (inactive)
CCC1=C(C(=O)OC)C(c2cc(OC)ccc2OC)C(C#N)=C(N)O1 (configuration not stated) | 296 | -8.8% (inactive) | 6.8% (inactive) | 106% | -58% (inactive) | 129% | 1.11 | 0.712 | -2.04 | 5.65% (inactive) | -0.478 (inactive) | -0.000233 (inactive) | 0.00469 (inactive) | inactive | -0.583% (inactive) | 17% (inactive) | 24% (inactive)
Cc1nc(NS(=O)(=O)c2ccccc2)sc1NC(=O)OC(C)C | 364 | -12.7% (inactive) | -9.8% (inactive) | 108% | -118% (inactive) | 138% | -0.163 | -0.612 | 0.551 | 17.5% (inactive) | -0.415 (inactive) | 1e-05 (inactive) | 0.00272 (inactive) | inactive | 16.7% (inactive) | 2.77% (inactive) | 9.41% (inactive)
NC(CO)C(=O)NNCc1ccc(O)c(O)c1O (configuration not stated) | 571 | -9.9% (inactive) | -16.9% (inactive) | 117% | -52.2% (inactive) | 124% | 0.364 | 0.175 | -0.65 | 3.45% (inactive) | -0.466 (inactive) | -6.2e-05 (inactive) | 0.00539 (inactive) | inactive | -0.599% (inactive) and -9.6% (inactive) | 8.18% (inactive) | 29.4% (inactive)
CCN(CC)C(=O)CSC1=C(C#N)C(c2ccco2)C(C(=O)OCCOC)=C(C)N1 (configuration not stated) | 393 | -8.6% (inactive) | 15.4% (inactive) | 104% | -184% (inactive) | 152% | 0.81 | -0.0131 | 1.47 | -3.98% (inactive) | -0.378 (inactive) | -3e-05 (inactive) | 0.00415 (inactive) | inactive | 14% (inactive) | 2.19% (inactive) | 16.7% (inactive)
C[C@]12CC[C@@H]3c4ccc(OS(=O)(=O)O)cc4CC[C@H]3[C@@H]1CCC2=O | 725 | -2.6% (inactive) | 1.7% (inactive) | 98.9% | -120% (inactive) | 121% | 1.77 | -0.742 | -1.13 | 1.48% (inactive) | -0.507 (inactive) | -4.6e-05 (inactive) | 0.00404 (inactive) | inactive | 2.37% (inactive) | 11.2% (inactive) | 25.7% (inactive)
CC(C)N=c1cc2n(-c3ccc(Cl)cc3)c3ccccc3nc-2cc1Nc1ccc(Cl)cc1 | 636 | -2.8% (inactive) | -9.9% (inactive) | 102% | -163% (inactive) | 126% | -0.698 | -0.296 | 0.758 | -0.493% (inactive) | -0.535 (inactive) | -1.6e-05 (inactive) | 0.00125 (inactive) | active; weak signal in gallbladder and intestine | 157% (active) | -7.35% (inactive) | 33.1% (inactive)
COc1ccc2c(c1OC)C(=O)O[C@@H]2[C@H]1c2c(cc3c(c2OC)OCO3)CCN1C | 567 | 1.8% (inactive) | 0.2% (inactive) | 97.2% | -22.4% (inactive) | 112% | 0.15 | -0.163 | -0.0552 | 23.4% (inactive) | -0.46 (inactive) | -6.4e-05 (inactive) | 0.00541 (inactive) | inactive | -5.91% (inactive) and 3.65% (inactive) | 0.328% (inactive) | 32.2% (inactive)
Cn1ccnc1SCCC#N | 569 | -2.2% (inactive) | -3.9% (inactive) | 110% | -10.9% (inactive) | 116% | -0.727 | 0.913 | -1.8 | 6.04% (inactive) | -0.51 (inactive) | -0.000118 (inactive) | 0.00562 (inactive) | inactive | 3.16% (inactive) | 5.13% (inactive) | 14.1% (inactive)
C=CCc1ccccc1OCC(O)CNC(C)C (configuration not stated) | 628 | -8.8% (inactive) | -10% (inactive) | 89.9% | -120% (inactive) | 131% | 1.42 | 0.365 | -0.961 | 7.39% (inactive) | -0.466 (inactive) | -2.4e-05 (inactive) | 0.00435 (inactive) | inactive | -2.53% (inactive) and -4.71% (inactive) | 11.2% (inactive) | 34.8% (inactive)
Cc1ncc([N+](=O)[O-])n1CC(O)CCl (configuration not stated) | 546 | -5% (inactive) | -12.8% (inactive) | 100% | -91.7% (inactive) | 114% | 0.947 | -1.73 | -1.47 | 3.45% (inactive) | -0.5 (inactive) | 2.8e-05 (inactive) | 0.00498 (inactive) | inactive | -0.632% (inactive) | -0.807% (inactive) | 16.6% (inactive)
CCOC(=O)N1CCN(c2ncnc3c2[nH]c2ccc(OC)cc23)CC1 | 520 | -6% (inactive) | 2.6% (inactive) | 109% | 6.4% (inactive) | 100% | 1.15 | -0.635 | 1.15 | 0.671% (inactive) | -0.222 (inactive) | -4.8e-05 (inactive) | 0.00434 (inactive) | inactive | 8.03% (inactive) | -1.93% (inactive) | -5.19% (inactive)
CCn1cc(C(=O)O)c(=O)c2cc(F)c(N3CCNCC3)cc21 | 576 | -6.9% (inactive) | 13% (inactive) | 87.7% | -31% (inactive) | 108% | 0.515 | -1.04 | 1.05 | -6.41% (inactive) | -0.472 (inactive) | 1.5e-05 (inactive) | 0.00555 (inactive) | inactive | -5.87% (inactive) | -0.442% (inactive) | 10.8% (inactive)
CNCCCC1c2ccccc2C=Cc2ccccc21 | 583 | -3.3% (inactive) | 10.3% (inactive) | 79.5% | -90.5% (inactive) | 120% | 0.8 | 0.418 | 3.14 | -11.9% (inactive) | -0.496 (inactive) | -5.9e-05 (inactive) | 0.00425 (inactive) | inactive | 7.66% (inactive) and 11.9% (inactive) | 18.5% (inactive) | 41.3% (inactive)
Cc1nc(-c2coc3cc(OCC(=O)O)ccc3c2=O)cs1 | 642 | -9% (inactive) | 16.4% (inactive) | 100% | -136% (inactive) | 114% | -0.205 | 0.979 | 0.055 | 11.9% (inactive) | -0.552 (inactive) | -4.6e-05 (inactive) | 0.00509 (inactive) | inactive | 29.5% (inactive) | 20.3% (inactive) | 15.4% (inactive)
CCN(CC)CCN1C(=O)C(=O)/C(=C(/O)c2ccc(OC(C)C)cc2)C1c1ccncc1 (configuration not stated) | 529 | -5.6% (inactive) | 3% (inactive) | 116% | -8.2% (inactive) | 104% | -0.653 | -0.46 | -0.356 | -6.48% (inactive) | -0.356 (inactive) | 4.4e-05 (inactive) | 0.00527 (inactive) | inactive | -14% (inactive) | 8.32% (inactive) | 8.84% (inactive)
COC(=O)c1cc(Br)c(=O)n(Cc2cccnc2)c1 | 578 | 3% (inactive) | -10.7% (inactive) | 108% | -15.9% (inactive) | 109% | -0.222 | 1.1 | -1.83 | -3.5% (inactive) | -0.545 (inactive) | -2.2e-05 (inactive) | 0.00588 (inactive) | inactive | -26.1% (inactive) | 9.75% (inactive) | 17.7% (inactive)
C[C@@H]1C[C@H]2[C@@H]3C[C@H](F)C4=CC(=O)C=C[C@]4(C)[C@@]3(F)[C@@H](O)C[C@]2(C)[C@@]1(O)C(=O)COC(=O)C(C)(C)C | 563 | 1.4% (inactive) | -3% (inactive) | 51.7% | -36.8% (inactive) | 92.6% | 0.404 | -0.122 | -1.39 | 5.42% (inactive) | -0.475 (inactive) | -6.6e-05 (inactive) | 0.00583 (inactive) | inactive | -9.6% (inactive) | 2.87% (inactive) | 35.9% (inactive)
CCCCCC(=O)N1CC2(C)CN(C(=O)CCCCC)CC(C)(C1)C2=O | 482 | 3.2% (inactive) | -8.1% (inactive) | 97.5% | -94.9% (inactive) | 101% | 0.798 | 0.672 | 0.65 | 7.42% (inactive) | -0.352 (inactive) | -4.5e-05 (inactive) | 0.00564 (inactive) | inactive | 24% (inactive) | 6.58% (inactive) | 21.5% (inactive)
CC(C)C[C@H](NC(=O)[C@@H]1O[C@H]1C(=O)O)C(=O)NCCCCN=C(N)N | 565 | 1.2% (inactive) | 14.2% (inactive) | 93.3% | -70.2% (inactive) | 120% | 0.0952 | -0.437 | 0.847 | 3.45% (inactive) | -0.492 (inactive) | -4.3e-05 (inactive) | 0.00515 (inactive) | inactive | 9.72% (inactive) | 13.8% (inactive) | 45.3% (inactive)
